Screening results deposited in PubChem by National Center for Advancing Translational Sciences (NCATS).
ERK AVP block: qHTS Assay for Inhibitors of the ERK Signaling Pathway using a Homogeneous Screening Assay. HEK293-V1b, vasopressin-stimulated pERK AlphaScreen. AID 995, 2007. Potency, µM (highest dose often 57.5 µM), inactives show at the top dose activity, negative = inhibition, most hits filed as inhibitors. 0.99% of 72,000 active; note: potency is the fitted concentration of half-maximal effect; % is set by controls: 0 for no effect and ±100 for the full control effect; nearly all actives have a fitted effect of over 55% in size
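Phosphorylated ERK1/2 detected via AlphaScreen bead proximity in lysates of V1b-expressing HEK293 cells given 25 nM vasopressin for 5 min after 30 min compound exposure (37 °C). AC50 from Hill equation; basal DMSO 0%, vasopressin 100%.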
TsaE inh: qHTS Assay for Inhibitors of YjeE; tRNA threonylcarbamoyladenosine biosynthesis protein TsaE (Escherichia coli (strain …; Potency, µM; 0.05% of 71,000 active; purified YjeE enzyme, qHTS inhibition assay
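Fluorescence polarization of a BODIPY Texas Red–ADP probe (2 uM) bound to purified YjeE (10 uM) was read after 15 min room-temperature incubation with compounds. Loss of polarization marks inhibitors; ADP serves as titrated control.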
p53ts 32C tox: qHTS Screen for Compounds that Selectively Target Cancer Cells with p53 Mutations: Cytotoxicity of p53ts Cells at the Permissive Temperature; H1299-p53A138V at 32C, ATP luminescence viability, 24 h; Potency, µM (series often up to 46.1 µM), inactives show top-dose activity change, negative = cytotoxicity, usual class: cytotoxic; 0.93% of 130,000 active; AID 924, 2007;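 note: potency is the fitted concentration of half-maximal effect; 0% = DMSO and -100% = full killing by reference compound; nearly all actives have a fitted effect of over 55% in size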
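Viability by ATPlite luminescence after 24 h compound treatment (up to 46 uM) at the permissive 32C. Cells are H1299 carrying p53 A138V. Scale runs from DMSO basal to 100 uM tamoxifen as full kill; AC50 from Hill fits.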
p53ts 39C kill: qHTS Screen for Compounds that Selectively Target Cancer Cells with p53 Mutations: Cytotoxicity of p53ts Cells at the Nonpermissive Temperature; H1299-p53A138V viability at 39C, ATP luminescence, 24 h; 1.5% of 130,000 active; Potency, µM (series often up to 46.1 µM), for the others: top-dose activity change, negative = cell killing, most hits filed as cytotoxic; note: potency is the fitted concentration of half-maximal effect; % is set by controls: 0 for no effect and ±100 for the full control effect; nearly all actives have a fitted effect of over 55% in size
Tau filament bind: qHTS Assay for Tau Filament Binding; Microtubule-associated protein tau (Homo sapiens), P10636; recombinant tau filaments, thioflavin S fluorescence, 15 h; filaments grown with octadecylsulfate alongside compound; 2% of 71,000 active; AID 596, 2007; Potency, µM (highest dose often 57.1 µM), inactives show at the top dose activity change, negative = inhibition;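 note: potency is the fitted concentration of half-maximal effect; % is set by controls: 0 for no effect and ±100 for the full control effect; actives lower thioflavin S fluorescence by blocking filaments or displacing dye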
Target sequence (P10636 whole entry, looked up): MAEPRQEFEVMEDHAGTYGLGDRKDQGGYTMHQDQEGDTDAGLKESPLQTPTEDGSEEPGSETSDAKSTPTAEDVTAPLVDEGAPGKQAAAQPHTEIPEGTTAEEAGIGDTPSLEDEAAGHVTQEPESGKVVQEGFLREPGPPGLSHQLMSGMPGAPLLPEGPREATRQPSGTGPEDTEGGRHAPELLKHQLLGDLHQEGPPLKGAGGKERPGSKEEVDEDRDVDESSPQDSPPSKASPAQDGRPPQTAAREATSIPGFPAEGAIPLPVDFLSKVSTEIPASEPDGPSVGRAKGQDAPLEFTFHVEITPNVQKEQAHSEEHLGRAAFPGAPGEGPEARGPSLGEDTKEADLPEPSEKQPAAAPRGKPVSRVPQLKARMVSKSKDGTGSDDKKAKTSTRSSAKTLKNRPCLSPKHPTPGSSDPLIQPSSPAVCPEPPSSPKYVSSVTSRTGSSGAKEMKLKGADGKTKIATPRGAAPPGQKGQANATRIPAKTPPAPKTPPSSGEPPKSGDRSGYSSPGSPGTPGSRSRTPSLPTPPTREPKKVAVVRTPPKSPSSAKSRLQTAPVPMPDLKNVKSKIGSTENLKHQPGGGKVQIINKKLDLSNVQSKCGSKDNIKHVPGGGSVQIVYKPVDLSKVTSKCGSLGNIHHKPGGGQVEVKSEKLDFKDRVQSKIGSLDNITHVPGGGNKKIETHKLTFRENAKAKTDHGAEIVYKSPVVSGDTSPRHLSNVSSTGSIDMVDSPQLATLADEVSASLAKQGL
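Read-out: ThS fluorescence, 450 nm excitation/510 nm emission; lower signal marks blocked filament formation or displaced dye. Tau at 1 uM with 30 uM ODS, 10 uM ThS, 5 mM DTT, 100 mM NaCl, 10 mM HEPES pH 7.4; 15 h, 37 C.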
DNA Pol III inh: qHTS Assay for Inhibitors of DNA Polymerase III Holoenzyme System; reconstituted DNA polymerase III holoenzyme replication, biochemical; Potency, µM (titrated, usually from 57.1 µM), without a hit: top-dose activity change, negative = inhibition; 0.25% of 71,000 active; AID 603, 2007; note: potency is the fitted concentration of half-maximal effect; % is set by controls: 0 for no effect and ±100 for the full control effect
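Reconstituted *E. coli* holoenzyme (0.35 nM Pol III, 1 nM beta, 154 nM SSB, 2 nM primase) was preincubated with compound for 15 min at RT. Synthesis on 1.4 nM ssM13Gori ran 35 min, then was stopped with PicoGreen/EDTA and read as dsDNA fluorescence.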
* hit, by the source's call; i = inactive; ? = inconclusive; · = not tested or not shown; ! = not active in a repeat; [ ] = dose if it differs, or a comment. In the library only some 3.2% were active in any assay of this set; here they are far more common. Calls come from the whole dose curve; as a rule, active = well fitted curve in the direction sought with a large enough effect; inconclusive = small, poorly fitted or top-dose-only effect, or another doubt; inactive = no such curve, though single readings can be large; an effect the other way counts as inactive or inconclusive.

SMILES | ERK AVP block | TsaE inh | p53ts 32C tox | p53ts 39C kill | Tau filament bind | DNA Pol III inh
O=C(NCc1cccnc1)c1ccc(COc2ccc3c(c2)CCC3)o1 | 25µM* | i | -13% | -10% | 0% | 6%
COc1cc(/C=N/O)ccc1OCc1ccc(C(=O)O)cc1 | · | · | 8.9µM* | 8.9µM* | · | ·
CCN(CC)CCOC(=O)c1ccc(NC(=O)c2cc3c(s2)-c2ccccc2OC3)cc1 | · | · | ? | 16µM* | · | ·
O=C(NCc1ccccc1Cl)c1ccc(CS(=O)(=O)c2ccc(Br)cc2)o1 | · | · | 4% | -3% | · | ·
CCC(Oc1ccccc1)C(=O)Nc1ccc(OCc2cc(=O)n3ccc(C)cc3n2)cc1 (stereo not given) | · | · | 6% | 17% | · | ·
C[Si](C)(C)Cl | 19% | i | -5%[1.84 µM] | 0% | 12% | -3%
Cc1cc(C)c2c3c(c(-c4ccccc4)n2n1)c(=O)n(C)c(=O)n3C | -22% | i | 2% | -6% | 27%[11.4 µM] | -4%[11.4 µM]
N#CC(C(=O)OC1CCCCC1)c1nc2ccccc2nc1N1CCCCC1 (stereo not given) | -2% | i | -4% | 2% | 20% | 1%
Nc1c(N2CCCC2)cc(Cl)c2nonc12 | -14% | i | ? | 6% | 20µM* | -7%
Cc1cccc(-n2ncc3c(NC(C)C)ncnc32)c1 | · | i | 13µM* | 16µM* | -10% | -10%
COc1ccc(CNC(=O)c2nc(SC(C)C)ncc2Cl)cc1 | · | · | 1% | -24% | · | ·
Cc1cc(S(=O)(=O)Nc2ccccc2C)ccc1F | -15% | i | -1% | 12% | -2% | -6%
O=C(O)c1cc(/C=N\O)ccc1OCc1ccccc1 | -1% | i | -1% | 9% | -3% | -1%
COc1ccc(/C=C/C(=O)Nc2cccc(F)c2)cc1 | · | · | 10µM* | 7.9µM* | · | ·
Cc1ccc(CN2C(=O)C(O)(CC(=O)c3ccc(C)cc3)c3ccccc32)cc1 (stereo not given) | · | · | 7% | -14% | · | ·
CCCOc1ccc(NC(=O)CC2C(=O)N(c3cccc(C)c3)C(=O)N2CCc2ccncc2)cc1 (stereo not given) | · | · | 3% | 20% | · | ·
O=C(Nc1ccccc1F)c1ccc2c(Cl)c3c(nc2c1)CCC3 | · | · | 1.3µM* | 1.6µM* | · | ·
Cc1ccc(NC(=O)Nc2cccc(C)n2)cc1 | · | · | 13µM* | 16µM* | · | ·
COc1ccc(-c2cc(OC)c3c(C)oc(C)c3c(=O)c2)cc1OC | ? | i | 11% | -8% | 25µM* | -3%
CCOC(=O)c1sc(NC(=O)COC(=O)CNC(=O)C2CCCCC2)c(C(=O)OCC)c1C | · | · | ? | 3.2µM* | · | ·
Cc1cc(C)cc(-n2c(SCC(N)=O)nc3c([nH]c4ccccc43)c2=O)c1 | · | · | 2% | -9% | · | ·
Cc1ccc(-c2cc(C(F)F)n3ncc(C(=O)N4CCN5CCCC5C4)c3n2)cc1 (stereo not given) | -13% | i | 6% | 3% | 25µM* | -2%
CCOC(=O)c1sc2nc(N3CCOCC3)c3c(c2c1N)CC(C)(C)N(C)C3 | 0% | i | 24% | -1% | 13µM* | -6%
Cc1cc(=O)[nH]c(S/C=C/c2ccccc2)n1 | 26% | i | 6.3µM* | 5µM* | 0% | 2%
CCCCCOc1ccccc1CN1C(=O)C(=O)c2cc(C)ccc21 | · | · | 1% | 13µM* | · | ·
SMILES | ERK AVP block | TsaE inh | p53ts 32C tox | p53ts 39C kill | Tau filament bind | DNA Pol III inh
CCN(CC)c1ccc(C(=O)Nc2cccc(F)c2)cc1 | ? | i | 13µM* | ? | -5% | -2%
COc1ccc(CCCc2nnc(SCC(=O)Nc3ccc(C)cc3)o2)cc1C | · | · | 4% | 7% | · | ·
CCc1cccc(NC(=O)CS(=O)Cc2nc(-c3ccc(C)cc3)oc2C)c1 (stereo not given) | 32µM* | i | 38% | 45% | 180% | -1%
CCCS(=O)(=O)c1ncc(Cl)c(C(=O)Nc2c(C(=O)Nc3ccccc3)oc3ccccc23)n1 | · | · | ? | 6.3µM* | · | ·
COC(=O)c1ccc(NC(=O)CC2C(=O)N(c3ccccc3)C(=O)N2Cc2ccc(F)cc2)cc1 (stereo not given) | · | · | 4% | -8% | · | ·
COc1ccc(C)cc1NC(=O)NCc1ccc2c(c1)CCN2C(=O)c1ccccc1 | · | · | -7% | -24% | · | ·
O=C(Nc1ccc2c(c1)OCO2)c1cccc(S(=O)(=O)N2CCCC2)c1 | 16µM* | i | 1% | -3% | 1% | 0%
Cc1ccc(-c2csc3nnc(SCC(=O)Nc4cccc(C)n4)n23)cc1 | -25% | i | 5% | -5% | 20µM* | 0%
COc1ccc(-c2coc3cc(OC)cc(OC)c3c2=O)cc1 | 12% | · | -5% | 8% | · | ·
CCOC(=O)c1c(Nc2cccc(C(=O)OC)c2)nnc(-c2ccccc2)c1-c1ccccc1 | · | · | 4% | -18% | · | ·
CCOc1ccc2nc(N3CCN(C(=O)CS(=O)(=O)c4ccc(F)cc4)CC3)sc2c1 | · | · | 14µM* | 6.3µM* | · | ·
COc1ccc(-c2nc(CN3CCC(C(=O)NCCCN4CCN(c5ccccc5F)CC4)CC3)c(C)o2)cc1OC | · | · | -9% | ? | · | ·
Cc1ccccc1Nc1nn2c(=O)c3ccc(C(=O)NCC(C)c4ccccc4)cc3nc2s1 (stereo not given) | · | · | 2% | -10% | · | ·
OC1CC2CC[C@H](C1)N2CCCN1c2ccccc2Sc2ccc(Cl)cc21 (stereo not given in full) | 7%[11.5 µM] | i | 2%[9.22 µM] | 2%[9.22 µM] | -17%[11.4 µM] | -4%[11.4 µM]
Cc1ccc(-c2onc(C)c2C)cc1S(=O)(=O)Nc1cccc(Cl)c1C | · | · | 33% | -16% | · | ·
CC(Sc1nc2c([nH]c3ccccc32)c(=O)n1-c1ccccc1)c1ccccc1 (stereo not given) | · | · | 5% | ? | · | ·
CCc1nc2ccc(C(=O)NCc3ccc(OC)c(OC)c3)cc2nc1CC | · | · | 10% | -3% | · | ·
Cc1c(C)c2c(cc(C)c3c(-c4ccc(Br)cc4)coc32)oc1=O | · | · | 8% | 18% | · | ·
